This note sets out measurements from PubChem BioAssay AID2314 (National Center for Advancing Translational Sciences (NCATS), 2010).

Out of some 300,000 compounds screened, about 37,000 (12%) were called active. The full list was thinned out, with actives kept by preference. Unmarked numbers belong to inactive results. Cut-off read from the data, not from the text of the source: active = max response mostly above about 13% (no sharp cut-off); inactive = mostly below about 14%.

The nature of this experiment: Cycloheximide Counterscreen for Small Molecule Inhibitors of Shiga Toxin. Note: read at 38.3 µM for the half of the compounds with a filed dose; 0% is about no effect. The settings on record: cell reporter, cycloheximide protein synthesis inhibition counterscreen; hits give high values. (In general: Counterscreens check selectivity or assay interference.)
Turning to `OC(c1nc2ccccc2[nH]1)C(O)C(O)C(O)c1nc2ccccc2[nH]1` (stereo not drawn), the max response was -2.45%.

Regarding `Cn1c(SCC(=O)N2CCOCC2)nnc1-c1ccc(NC(=O)c2ccccc2F)cc1`, the max response was -4.11%.

With `O=C(O)Cc1ccc(NC(=O)Nc2cccc3ccccc23)cc1`, the max response is 0.207%.

Take `O=[N+]([O-])c1ccc(O)c(/C=N/Nc2ccccc2[N+](=O)[O-])c1`: the max response is 15.6% (active).

Consider `CN(C)CCCNC(=S)N1CCN(c2nc(-c3ccccc3)cs2)CC1`, for which the max response is -1.66%.

With `Cc1cc(-c2csc(N)n2)c(C)n1-c1ccccc1`, the max response was 28.2%.

`COc1ccc2c(c1)CCc1c(C(=O)N3CCc4ccccc4C3)noc1-2`: the max response was 30.1% (active).

In the case of `O=C(Nc1ccccc1C(=O)N1CCOCC1)c1ccc(CSc2ccccc2)cc1`, the max response is -0.894%.

Consider `O=C(c1ccc(Br)o1)N(c1ccccn1)C1CCCCC1`, for which the max response is 0.638%.

For the compound `CCCCn1ccnc1C(=O)c1cccc(S(=O)(=O)N2c3ccccc3CC2C)c1` (stereo not drawn), the max response was -2.53%.

Consider `COc1ccccc1NC(=O)c1ccc(C)s1`, for which the max response is 64% (active).

Take `Cc1ccccc1N1CC(C(=O)Nc2nnc(SCCC3OCCO3)s2)CC1=O` (stereo not drawn): the max response was 0.819%.

Consider `COC(=O)c1ccc(Sc2ccc(F)cc2)c(N)c1`, for which the max response was 24.1% (active).

For `CCCOC(=O)c1c(NC(=O)c2cnn3c2NC(c2ccccc2)CC3C(F)(F)F)sc2c1CCCC2` (stereo not drawn), the max response is -8.8%.

Take `COc1cccc(-c2nc(CS(=O)(=O)CC(=O)NCCc3ccc(OC)c(OC)c3)c(C)o2)c1`: the max response was 16%.

Take `COCCn1c(=NC(=O)c2ccccc2[N+](=O)[O-])sc2cc(S(C)(=O)=O)ccc21`: the max response was 25.9% (active).

As for `CSc1c(SCc2ccccc2)cnn(Cc2ccccc2)c1=O`, the max response was 5.89%.

Consider `O=C(Cc1ccsc1)N1CCN(S(=O)(=O)c2cc(C(F)(F)F)cc(C(F)(F)F)c2)CC1`, for which the max response was -2.13%.

Turning to `CCCC(=O)Nc1ccc(C(=O)N/N=C/c2ccc[nH]2)cc1`, the max response was 7.57%.

For `O=C(NCCc1ccccn1)c1cccnc1Oc1ccc(Cl)cc1`, the max response is 0.291%.

`COc1ccccc1OCCOc1ccc(/C=C2\C(=N)N3N=C(C)SC3=NC2=O)cc1`: the max response was -1.22%.

`COc1ccc2cc1Oc1ccc(cc1)C[C@H]1c3cc(c(OC)cc3CCN1C)Oc1c(O)c(OC)cc3c1[C@H](C2)N(C)CC3`: the max response is -1.4%.

In the case of `COc1ccc(/C=N/n2nnnc2N)cc1OC`, the max response was 1.75%.

Consider `Cc1cc(=O)n2nc(N3CCCC(C(=O)NCc4ccc(Cl)cc4)C3)sc2n1` (stereo not drawn), for which the max response is -2.2%.

For `COC(=O)c1scc(C)c1NC(=O)CSc1ccc(Cl)cc1`, the max response was -0.926%.

For the compound `CC(=O)N1c2ccc(S(=O)(=O)N3CCC(C(=O)NCc4ccc(F)cc4)CC3)cc2CC1C` (stereo not drawn), the max response was -3.6%.

With `Cc1cccc(NC(=O)c2cccc(C(F)(F)F)c2)c1`, the max response was 29.9% (active).

Consider `COc1cccc2sc(Nc3nc(C)c(C(C)=O)s3)nc12`, for which the max response is 16.2% (active).

Consider `C/C(=N\NC(=O)c1ccccc1C)c1ccc(N2CCOCC2)cc1`, for which the max response was 18.1% (active).

On to `Cc1ccc(CNC(=O)[C@@H](NC(=O)Cc2ccccc2)C(C)C)cc1`, for which the max response is 3.51%.

Turning to `Cc1nc2ccccc2c(-c2ccccc2)c1C(=O)c1ccccc1`, the max response is -4.4%.

For `CC(=O)OCCN(CCCn1c(-c2ccncc2)nc2ccccc21)c1nc(-c2ccc(C)cc2)cs1`, the max response was -0.764%.

As for `COc1ccc(N(CC(=O)Nc2cc(OC)cc(OC)c2)S(=O)(=O)c2c(C)n[nH]c2C)cc1`, the max response is -1.21%.

As for `O=C(CN1CCN(c2cccc(Cl)c2)CC1)Nc1ccc(S(=O)(=O)N2CCOCC2)cc1`, the max response is -3.83%.

`COc1ccc(CNC(=O)c2ccc(Br)s2)cc1OC`: the max response is 10.2%.

As to `COc1ccc(C(=O)NC(C)c2nccs2)cc1OC1CCN(C(C)C)CC1` (stereo not drawn), the max response is -0.856%.

`COc1ccccc1CNC(=O)c1ccc(CS(=O)(=O)c2ccccc2)o1`: the max response was -1.73%.

As to `CC(=O)Nc1ccc(S(=O)(=O)Nc2ccc(-c3ccc4nnc(C)n4n3)cc2)cc1`, the max response was -1.66%.

With `CCOC(=O)C(CC)Sc1ncnc2c1nnn2-c1ccc(F)cc1` (stereo not drawn), the max response was -1.76%.

In the case of `O=C(c1ccco1)N1CCN=C1SCc1cccc(Cl)c1`, the max response was -6.49%.

Consider `CC(=O)Nc1ccc(C(=O)OCC(=O)Nc2ccc([N+](=O)[O-])cc2C(F)(F)F)cc1`, for which the max response is -3.83%.

With `CCOC(=O)/C(C#N)=C/c1ccc(OCC(=O)Nc2ccccc2)c(OC)c1`, the max response was 22.6% (active).

For `CCn1c(SCC(=O)Nc2ccc(S(=O)(=O)Nc3onc(C)c3C)cc2)nnc1-c1ccccc1`, the max response was 5.03%.

Consider `COc1cccc(-n2cc3c(c2-c2ccccc2)c(=O)n(C)c(=O)n3C)c1`, for which the max response was 57.2% (active).

For the compound `COc1ccc2[nH]c3c(C)c4cc[n+](C)cc4c(C)c3c2c1`, the max response is -3.46%.

`O=C(NCCN1CCOCC1)c1ccc2c(c1)N(Cc1ccc(Cl)cc1)CCS2`: the max response is -1.99%.

Take `c1ccc2cc3[nH]c(CN4CCCCC4)nc3cc2c1`: the max response was 31.1%.

On to `C/C(=N/Nc1ccc(Cl)cc1)c1cnnc(-c2ccccc2)n1`, for which the max response is -2.47%.

As for `O=C(NC(=O)c1ccccc1)NC(=O)c1ccccc1`, the max response was 8.89%.

Take `COc1ccccc1C1/C(=C(/O)c2ccc(C)cc2)C(=O)C(=O)N1Cc1ccco1` (stereo not drawn): the max response was 3.34%.

Regarding `COc1ccc(CC(=O)NC2CCSc3ccccc32)cc1OC` (stereo not drawn), the max response was 2.51%.

Turning to `COc1cc(NC(=O)c2ccccc2NS(=O)(=O)c2ccc(Cl)s2)cc(OC)c1`, the max response is 7.35%.

As for `Cn1sc(=O)c2cc(S(=O)(=O)NC3CC3)ccc21`, the max response is -2.97%.

As to `CC(C)c1ccc(OCC(O)CN2CCN(c3ccccn3)CC2)cc1` (stereo not drawn), the max response was -1.42%.

In the case of `O=C(NCCc1cccc(F)c1)C1CCCN(c2nc3ccccc3s2)C1` (stereo not drawn), the max response was -3.33%.

Consider `O=C(OCc1ccc(-c2ccccc2)cc1)c1cccc(O)c1`, for which the max response was 57.7% (active).

`COc1ccccc1OCCCC(=O)Nc1ccc2c(c1)OCCO2`: the max response is 32.1% (active).

On to `Cc1cc2ccccn2c1C(=O)c1cccc(F)c1`, for which the max response is -1.02%.

For the compound `CCOc1ccc(CCNC(=O)CCc2nnc3ccc(N4CCCC4)nn23)cc1OCC`, the max response was 1.2%.

As for `c1ccc2sc(NN=C3CCCC3)nc2c1`, the max response is 38.7% (active).

Consider `CCOC(=O)C1(Cc2ccc(Cl)cc2)CCN(C(=O)C2=NNC(=O)CC2)CC1`, for which the max response is 10.1% (active).

In the case of `CC1=C(C)C(=O)OC(C(C)C2CCC3C4CC=C5CC(OC6OC(COC7OC(CO)C(O)C(O)C7O)C(O)C(O)C6O)CC(O)C5(C)C4CCC23C)C1` (stereo not drawn), the max response was 7.38%.

In the case of `Cc1ccc(C(=O)Nc2nnc(-c3cccs3)s2)cc1C`, the max response was 13.9%.

Consider `COc1cccc(CNC(=O)c2nnn(CC(=O)Nc3cc(C)ccc3C)c2N)c1`, for which the max response was 7.9%.

For the compound `CC(=O)Nc1cccc(NC(=O)c2c(-c3ccccc3)noc2C)c1`, the max response is -1.94%.

Consider `CCn1c(C)c(C)c2cc(C(=O)N3CCN(c4cccc(C)c4C)CC3)ccc21`, for which the max response was -3.95%.

With `Cc1cccc2nc(CNc3ccc(F)cc3)cn12`, the max response was 33.7% (active).

As for `COC(=O)c1ccccc1NC(=O)CSc1n[nH]c(-c2ccncc2)n1`, the max response was -2.03%.
